Reference: PubChem BioAssay (NCI)
The panel holds about 83,000 compounds, 20% with a hit somewhere; the sample as a whole holds those more often.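 Negative percent growth values reflect cell death: -40 means 40% of the cells present at the start died, and -100 means all died.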 Activity calls are given as the source filed them. How the source made its calls: active means growth percent below 10; inactive means the rest.

Experiments:
Test in all cases: NCI-60 one-dose screen, 48 h (100 = growth as untreated, 0 = no growth, -100 = all killed)
Settings in all cases: 10 µM unless noted
[1] = test system: K-562 leukemia
[2] = test system: MALME-3M melanoma
[3] = test system: MDA-MB-231 breast
[4] = test system: RXF 393 renal
[5] = test system: SF-268 CNS
[6] = test system: SF-295 CNS
[7] = test system: SF-539 CNS
[8] = test system: UACC-257 melanoma
[9] = test system: M14 melanoma
[10] = test system: HCT-15 colon

Measured: growth

COC1CC(CC2CCC(C)C(C(C)C(=O)O)O2)OC2(OC(C)(C3CCC(C)(C4OC(C5OC(O)(CO)C(C)CC5C)CC4C)O3)CC2C)C1C (centres undefined)
inactive: [4] 28% | [5] 10.7%
active: [1] -67.6% | [2] -96% | [3] -21.7% | [6] -39.2% | [7] -49.1% | [8] 7.33% | [9] -71.9% | [10] 5.7%

Oc1cc[c]([Hg][Cl])cc1
inactive: [1] 60.2% | [2] 94.2% | [4] 116% | [5] 95.4% | [6] 113% | [7] 121% | [8] 99.6% | [9] 91.1% | [10] 91.4%

Cc1ccc(C(=O)OC(C(=O)O)C(OC(=O)c2ccc(C)cc2)C(=O)O)cc1 (centres undefined) (tested in a mixture with another compound)
inactive: [1] 11.1% | [2] 51.6% | [4] 54.1% | [5] 68.5% | [6] 61.8% | [7] 70.2% | [8] 46.1% | [9] 45.2% | [10] 16.3%

CC[C@@]1(O)C(=O)OCc2c1cc1n(c2=O)Cc2cc3ccccc3nc2-1
active: [1] 0.554% | [2] -59.5% | [4] 6.33% | [5] 2.82% | [6] -14.4% | [7] -46.4% | [8] -17.8% | [9] -39% | [10] -18.7%
inactive: [3] 28.6%

NCCc1ccc(OCc2ccccc2)c(OCc2ccccc2)c1
inactive: [1] 30.8% | [2] 106% | [3] 79.2% | [4] 62.2% | [5] 89.2% | [6] 97.1% | [7] 93.1% | [9] 102% | [10] 75.3%

CC1=C2C(=O)[C@H]3[C@@H](CC=C4C[C@@H](O)CC[C@@]43C)[C@@H]2CC[C@]12O[C@@H]1C[C@H](C)CN[C@H]1[C@H]2C
inactive: [1] 154% | [2] 84.6% | [3] 105% | [4] 98.8% | [5] 105% | [6] 93.3% | [7] 101% | [8] 104% | [9] 92.9% | [10] 94.2%

CCC1(O)CC(OC2CC(N(C)C)C(OC3CC4OC5CC(=O)C(C)OC5OC4C(C)O3)C(C)O2)c2c(cc3c(c2O)C(=O)c2c(O)ccc(O)c2C3=O)C1C(=O)OC (centres undefined)
active: [1] -39.7% | [2] -95.3% | [3] -5.87% | [4] -1.64% | [5] -14.3% | [6] -32.7% | [7] -55.6% | [8] -3.52% | [9] -95% | [10] -46.1%

CC[C@@]1(O)C[C@H](OC2CC(N(C)C)C(OC3CC(O)C(OC4CCC(=O)C(C)O4)C(C)O3)C(C)O2)c2c(cc3c(c2O)C(=O)c2c(O)ccc(O)c2C3=O)[C@H]1C(=O)OC (some centres undefined)
active: [1] 0.0817% | [2] -12.2% | [6] 8.52% | [7] -5.75% | [8] -30.9% | [9] 3.55% | [10] -70.6%
inactive: [3] 28.4% | [4] 12.6% | [5] 22.7%

CCOC(=O)C(NC(=O)C(Cc1ccc(N(CCCl)CCCl)cc1)NC(C)=O)C(C)C (centres undefined)
inactive: [1] 85.6% | [2] 91.7% | [3] 96.8% | [4] 96.4% | [5] 71.5% | [6] 86% | [7] 77.3% | [8] 87.2% | [9] 84.1% | [10] 94.9%

COc1ccc(OC)c(/C=C/[N+](=O)[O-])c1
active: [1] 4.27% | [3] 5.7% | [4] -88.7% | [7] -6.84% | [8] -12% | [9] -11.5% | [10] -13.4%
inactive: [2] 24.9% | [5] 13.1%

C[C@H]1CCC/C=C/[C@@H]2C[C@H](O)C[C@H]2[C@H](O)/C=C/C(=O)O1
active: [1] 5.56% | [2] -73% | [3] -68% | [9] -9.75% | [10] -28.2%
inactive: [4] 11% | [5] 10.3% | [6] 20.9% | [7] 27.1% | [8] 13.1%

CN1CCN(c2ccc([N+](=O)[O-])c3no[n+]([O-])c23)CC1
active: [1] -18.4% | [2] -78.8% | [3] -32.1% | [4] -92.8% | [5] -41.4% | [6] -52% | [8] -95.6% | [9] -65.2% | [10] -56.3%

O=C1c2ccccc2C(=O)C(Cl)C1Cl (centres undefined)
active: [1] -7.91% | [2] -98.5% | [4] -9.44% | [8] 0.891% | [10] -86.6%
inactive: [5] 87.5% | [6] 94.3% | [7] 89.5% | [9] 76.7%

CC[C@@]1(O)C[C@H](OC2CC(N(C)C)C(O)C(C)O2)c2c(O)c3c(c(O)c2[C@H]1OC1CC(N(C)C)C(O)C(C)O1)C(=O)c1cccc(O)c1C3=O (some centres undefined)
active: [1] -28.5% | [2] -93.7% | [3] -9.74% | [4] 0.503% | [5] -19.3% | [6] -27.2% | [7] -48.9% | [8] 2.59% | [9] -87.2% | [10] -49.7%

CCC(=O)OC1CCn2c1nc1c2C(=O)C(C)=C(N2CC2)C1=O (centres undefined)
active: [1] 9.08% | [2] -60.4% | [4] -79.8% | [5] 7.54% | [6] 2.01% | [7] -33.6% | [8] -55.7% | [9] -58.1% | [10] 2.82%
inactive: [3] 71.7%
